From PubChem BioAssay AID1851 (National Center for Advancing Translational Sciences (NCATS), 2009)
Among all 16,000 compounds or so, about 2,600 (16%) were called active. Inconclusive results (about 20%) are left out. Calls follow the shape of the dose curve; as a rule, active = well fitted curve in the direction sought with a large enough effect; inconclusive = small, poorly fitted or top-dose-only effect, or effect the other way; inactive = no such curve, though single readings can be large or run the other way. Only a sample is shown.

Each compound was assayed against Cytochrome P450 2D6 (Homo sapiens) (UniProt P10635) (assay: Cytochrome panel assay with activity outcomes). Settings: recombinant CYP, pro-luciferin dealkylation, luminescence, p450-cyp2d6; series mostly up to 57.1 µM; activity, negative = inhibition: at the top concentration.
% is scaled to controls: 0 for no effect and ±100 for the full control effect.

Sequence of Cytochrome P450 2D6 (Homo sapiens) (P10635 whole entry, looked up): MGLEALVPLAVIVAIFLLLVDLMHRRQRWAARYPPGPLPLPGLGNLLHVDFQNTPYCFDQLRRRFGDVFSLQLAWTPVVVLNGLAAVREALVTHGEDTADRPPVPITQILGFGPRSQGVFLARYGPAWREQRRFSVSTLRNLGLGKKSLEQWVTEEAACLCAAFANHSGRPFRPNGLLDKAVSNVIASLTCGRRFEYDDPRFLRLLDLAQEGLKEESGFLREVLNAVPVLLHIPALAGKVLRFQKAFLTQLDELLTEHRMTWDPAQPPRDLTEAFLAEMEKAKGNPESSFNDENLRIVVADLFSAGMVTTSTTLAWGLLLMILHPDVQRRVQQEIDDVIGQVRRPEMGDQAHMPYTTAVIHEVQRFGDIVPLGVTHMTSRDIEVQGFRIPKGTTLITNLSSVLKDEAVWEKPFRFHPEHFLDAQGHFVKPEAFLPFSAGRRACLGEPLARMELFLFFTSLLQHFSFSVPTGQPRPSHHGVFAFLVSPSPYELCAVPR

Row | SMILES | activity, negative = inhibition | AC50
1 | Cc1cccc2c1OCC/C2=N\NC(=O)COc1ccccc1Cl | 6.96% (inactive) | –
2 | COc1ccc(CNc2ccnc(-c3ccc(C(=O)N(C)C)cc3)n2)c(OC)c1 | -5.55% (inactive) | –
3 | CCOC(=O)c1c(C)n(C)c2ccc(OC(=O)c3ccco3)cc12 | -24.3% (inactive) | –
4 | COc1ccc(C(=O)N2CCC3(CCCN(C(=O)Nc4cccc(F)c4)C3)CC2)cc1 | -16.4% (inactive) | –
5 | CCOC(=O)c1cnc(-c2ccccc2)nc1Oc1cccc(Cl)c1 | -10.8% (inactive) | –
6 | Cc1nc2ccccn2c1/C(O)=C1\C(=O)C(=O)N(CCCn2ccnc2)C1c1ccncc1 (stereo not given) | 0.65% (inactive) | –
7 | CCOC(=O)Cc1c(C)nc2c(C#N)c[nH]n2c1=O | 0.121% (inactive) | –
8 | CS(=O)(=O)c1nc(-c2ccccc2)cc(-c2ccccc2)c1C#N | -5.35% (inactive) | –
9 | Cc1ccc(NC(=O)C2CC(=O)n3c(nc4ccccc43)N2)cc1 (stereo not given) | 22.5% (inactive) | –
10 | CN(C)c1ccccc1CN1CCCN(Cc2ccccc2N(C)C)C1c1ccncc1 | – | 1.26 µM (active)
11 | O=C(NN=C1c2ccccc2-c2ccccc21)c1ccccn1 | -9.72% (inactive) | –
12 | Cc1ccc(C(=O)Nc2ccc(C(=O)/C=C/c3cccs3)cc2)cc1 | 17.8% (inactive) | –
13 | O=C(CC1C(=O)NCCN1C(=S)Nc1ccccc1)Nc1ccc2c(c1)OCCO2 (stereo not given) | 4.52% (inactive) | –
14 | Cc1cccc(NC(=O)c2cccc(N3C(=O)C4C5CCC(C5)C4C3=O)c2)c1C (stereo not given) | – | inactive
15 | COc1ccc2nc(N)sc2c1 | -5.21% (inactive) | –
16 | COc1ccccc1-c1cncnc1NCCc1cnc[nH]1 | – | 10 µM (active)
17 | O=C1c2ccccc2C2=Nc3ccccc3SC(c3ccccc3F)C12 (stereo not given) | -29.3% (inactive) | –
18 | O=C(Nc1cccc(F)c1)/C(=C\c1ccco1)NC(=O)c1cccs1 | 4.82% (inactive) | –
19 | O=C1[C@H]2O[C@@H]2[C@@H](O)[C@H]2[C@H]1CCn1c(=O)n(Cc3cc4c(cc3Cl)OCO4)c(=O)n12 | -11.5% [at 11.4 µM] (inactive) | –
20 | O=C(O)/C(=C/c1c(C(=O)O)[nH]c2cc(Cl)cc(Cl)c12)c1ccccc1 | -0.959% (inactive) | –

Row | SMILES | activity, negative = inhibition | AC50
21 | O=C(O)CCNc1ncnc2nc[nH]c12 | 9.14% [at 11.4 µM] (inactive) | –
22 | CCOC(=O)C1=C(O)/C(=C/c2cc(OC)c(OC)c(OC)c2)N=C1C | -6.74% (inactive) | –
23 | CC(=O)OC[C@H]1O[C@@H](O/N=C(\C)CCN2CCCc3nc(C)c(C)cc32)[C@H](OC(C)=O)[C@@H](OC(C)=O)[C@H]1OC(C)=O | – | 3.16 µM (active)
24 | CCc1cccc(N(C)C(N)=Nc2cccc3ccccc23)c1 | – | 0.2 µM (active)
25 | CCn1nnnc1SCC(=O)NC1CCCC1 | -28.2% (inactive) | –
26 | Cc1ccc(C(=O)N/N=C\c2ccc[nH]2)cc1[N+](=O)[O-] | -6.03% (inactive) | –
27 | Oc1ccc(Cn2cc[nH]c2=S)cc1 | -3.56% (inactive) | –
28 | CCc1nc(SCC(=O)c2ccc(Cl)s2)c2oc3ccccc3c2n1 | 17.7% (inactive) | –
29 | CCCC[C@H]1C[C@@H]1[C@@H]1N(P(=O)(c2ccccc2)c2ccccc2)[C@](CO)(c2ccccc2)CC12CC2 | – | 2.51 µM (active)
30 | O=C(CCNC(=O)c1ccc(Br)o1)NCc1ccccn1 | -9.12% (inactive) | –
31 | COCCNc1nc(-c2ccccc2CN(C)C)nc2ccccc12 | – | 12.6 µM (active)
32 | O=C(Nc1cccc(Cl)c1)Nn1cnnc1 | 8.42% [at 11.4 µM] (inactive) | –
33 | CC(C)NC(=O)c1ccc2c(=O)n(Cc3ccco3)c(=S)[nH]c2c1 | -2.05% (inactive) | –
34 | C/C(CC(=O)NCc1ccco1)=N\NC(=O)Cc1cccc2ccccc12 | -5.5% (inactive) | –
35 | O=C(O)CCC(=O)CCC(=O)c1ccccc1 | -15.9% (inactive) | –
36 | O=C(COc1ccccc1Cl)NC(=S)Nc1cccc(NC(=O)c2ccccc2Cl)c1 | 14.4% (inactive) | –
37 | CC(C)(C)NC[C@@H](O)COc1ccccc1C1CCCC1 | – | 2.51 µM (active)
38 | Cc1nn(C)c(C(=O)NNC(=S)Nc2ccc(Cl)cc2)c1[N+](=O)[O-] | -24.6% (inactive) | –
39 | Cc1cc(=O)oc(C)c1C(=O)N1CCCCC1 | 15.6% (inactive) | –
40 | COC(=O)C1=C(NC(=O)c2cccs2)CCS1 | 12.9% (inactive) | –

Row | SMILES | activity, negative = inhibition | AC50
41 | Cc1cc(C(F)(F)F)nn1CC(=O)Nc1cccnc1 | – | 12.6 µM (active)
42 | COC(=O)N1CCC2(CC1)CN(c1ccc(-c3ccccc3)cc1)C2 | -10.2% (inactive) | –
43 | Cc1cccc2cc(=O)[nH]c(C)c12 | 1.29% (inactive) | –
44 | CC(CC(=O)O)(CC(=O)O)c1ccccc1 | 11.2% [at 11.4 µM] (inactive) | –
45 | NC(N)=[N+]1CCc2ccccc2C1 | -16.2% (inactive) | –
46 | CCOC(=O)C1=C(O)C(Nc2nccs2)(C(F)(F)F)N=C1C (stereo not given) | -6.02% (inactive) | –
47 | CNC(=S)Nc1ccc2nc(C)c(C)nc2c1 | -6.39% (inactive) | –
48 | C/C(=N\NC(=O)c1ccc(Cl)cc1)c1ccc(Br)s1 | -11.7% (inactive) | –
49 | CC(=O)NCCNc1ncnc2ccc(-c3c(C)noc3C)cc12 | -9.88% (inactive) | –
50 | N#Cc1nc(-c2ccc(F)cc2)oc1N1CCCC1 | -17.6% (inactive) | –
51 | Nc1ccc2[nH]cc(CCC(=O)O)c2c1 | 5.9% [at 11.4 µM] (inactive) | –
52 | COc1ccc2cc(C)c3nnc(SCC(=O)Nc4nc(-c5ccccc5)cs4)n3c2c1 | 9.28% (inactive) | –
53 | Cc1nc2cnc(N(C)C)nc2n(CCC#N)c1=O | 1% (inactive) | –
54 | O=C(CN1CCN(Cc2ccccc2)CC1)c1ccc(Br)cc1 | – | 1.41 µM (active)
55 | Cc1onc(-c2c(F)cccc2Cl)c1C(=O)N[C@@H]1C(=O)N2[C@H]1SC(C)(C)[C@H]2C(=O)O | 16.2% [at 11.4 µM] (inactive) | –
56 | CCN(CC)CCNC(=O)c1ccc(Cl)c(S(=O)(=O)Nc2ccccc2OC)c1 | -21.3% (inactive) | –
57 | C=CCN(CC=C)C(=S)NC(=O)c1ccc(OC)c(Br)c1 | – | 0.708 µM (active)
58 | O=C1c2cccc3cccc(c23)C(=O)N1CC1CCN(CC(O)COc2ccc3ccccc3c2)CC1 (stereo not given) | – | 0.708 µM (active)
59 | CC(C)(CO)[C@H](O)C(=O)NCCCO | 2.25% [at 25.6 µM] (inactive) | –
60 | CN1CCN(c2ncc3nc(-c4cn(C)c5ccccc45)c(=O)n(CCc4ccccc4)c3n2)CC1 | -18.8% (inactive) | –
